Activity calls are given as the source filed them. Unless noted, how the calls were made is not given here.

The test system of experiment [1] is Wnt5a (protein binding on small-molecule microarray). Briefly: Wnt5a binders on small-molecule microarray, primary screen, biophysical, 635/667 nm fluorescence (AID 1142).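 Further: fluorescence read at 667 nm with signal to noise per printed feature.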 The settings on record: 635 nm fluorescence, higher = more signal.
Experiment [2] in a line: cell viability in Huh7 cells, primary screen, cytotoxicity control for HCV replication inhibitor project, CellTiter-Glo luminescence, basal, 48 h (AID 1143).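 Further: Huh7 hepatoma cells carrying a hepatitis C replication reporter with no stimulus; test concentration not given here.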 The settings on record: Huh7 HCV replicon, higher = more signal, called active from +8 up or from −8 down. Background: In ATP-based viability assays light output follows the ATP content of the culture.
A short description of experiment [3]: P. aeruginosa biofilm formation inhibitors, primary screen, PAO1 strain, BacTiter-Glo luminescence, LB-PBS (AID 1144). To be noted: 12 h, higher = more signal.
A short description of experiment [4]: CREB reporter modulators without forskolin, primary screen, cell-based, PC12, CRE-LacZ reporter, unstimulated (AID 1145). To be noted: no forskolin, luminescence, 4.5 h, higher = more signal, called active from +8 up or from −8 down.
A short description of experiment [5]: CREB reporter modulators under forskolin, primary screen, cell-based, PC12, CRE-LacZ reporter, forskolin-stimulated (AID 1146).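 Further: PC12 cells with 6xCRE LacZ reporter stimulated by forskolin 10 µM; beta-galactosidase reporter signal reflecting CREB driven transcription.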 The settings on record: luminescence, 4.5 h, higher = more signal, called active from +8 up or from −8 down.
Experiment [6] concerns the target Streptavidin (Streptomyces avidinii) (UniProt P22629). Description: streptavidin binders on small-molecule microarray, primary screen, artefact control for SMM compound annotation, biophysical, 635/667 nm fluorescence (AID 1147).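 Further: signal reflects streptavidin binding to arrayed compounds as a control protein.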 The settings on record: streptavidin binding, higher = more signal.
Experiment [7] in a line: small-molecule binders of probe aInhba, primary screen, biochemical, small-molecule microarray, 635/667 nm fluorescence (AID 1148).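 Further: score merges 667nm spot fluorescence with signal-to-noise for antibody binding to printed compounds.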 To be noted: higher = more signal.
For experiment [8], the target named is Torsin-1A (Homo sapiens) (UniProt O14656). Briefly: torsin A binders from cell lysate, primary screen, small-molecule microarray, wild-type, 635/667 nm (AID 1149). To be noted: COS7 hTOR1A-WT lysate, 635 nm fluorescence, higher = more signal.
For experiment [9] the target is unchanged. Briefly: small-molecule binders of mutant TOR1A in lysate, primary screen, cell lysate, small-molecule microarray, COS7 lysate, 635/667 nm fluorescence (AID 1150).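 Further: score pools 667 nm emission and signal to noise measuring lysate protein binding.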 To be noted: COS7 hTOR1A mutant lysate, 635 nm fluorescence, higher = more signal.
For experiment [10], the system named is Sonic hedgehog protein (Shh). Description: small-molecule binders of Shh protein, primary screen, biochemical, small-molecule microarray, 635/667 nm fluorescence (AID 1151).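 Further: Shh protein binding to compounds spotted on small-molecule microarray slides; score combines spot fluorescence intensity with signal-to-noise across triplicate slides.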 The settings on record: small-molecule microarray binding, 635 nm fluorescence; higher = more signal.
A short description of experiment [11]: E. coli DRC41 culture turbidity changes, primary screen, E. coli filamentation inducer project, strain DRC41, OD650, 48 h (AID 1152).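 Further: E. coli MC1000 strain DRC41 lacking acrAB efflux pump and sulA.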 To be noted: E. coli DRC41 (acrAB sulA), higher = more signal, called active from +8 up or from −8 down.
Experiment [12] is described as follows: small-molecule binders of probe aLefty1, primary screen, biochemical, small-molecule microarray, 635/667 nm fluorescence (AID 1153).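 Further: score merges spot fluorescence with signal-to-noise ratio from the scanned slide images.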 The settings on record: higher = more signal.
Experiment [13] can be described thus: PSAC antagonists in infected red cells, primary screen, cell-based, P. falciparum Indochina, OD700, 1 h (AID 1154). The settings on record: P. falciparum Indochina infected RBC osmotic lysis, higher = more signal, called active from +8 up or from −8 down.
Experiment [14] is described as follows: PSAC antagonists in infected red cells, primary screen, cell-based, P. falciparum Indochina, OD700, 2 h (AID 1155).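 Further: lysis reports solute entry through the parasite surface anion channel PSAC; channel blockers reduce lysis of infected cells.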 To be noted: P. falciparum Indochina infected erythrocytes, osmotic lysis OD700; higher = more signal, called active from +8 up or from −8 down.
Experiment [15] can be described thus: osmotic lysis modulators in infected erythrocytes, primary screen, PSAC antagonist project, cell-based, P. falciparum Indochina, OD700, 3 h (AID 1156). To be noted: higher = more signal, called active from +8 up or from −8 down.
A short description of experiment [16]: PSAC antagonists in infected red cells, primary screen, cell-based, P. falciparum Indochina, OD700, 18 h (AID 1157). To be noted: P. falciparum Indochina infected erythrocytes, osmotic lysis OD700, 18 h; higher = more signal, called active from +8 up or from −8 down.
A short description of experiment [17]: modulators of S6 phosphorylation in cells, primary screen, cell-based, A549, cytoblot, luminescence, serum-stimulated (AID 1158).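 Further: serum-stimulated A549 lung adenocarcinoma cells; signal is phosphorylated S6 detected by cytoblot immunostaining with HRP secondary.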 To be noted: A549 phospho-S6 cytoblot, 5 h, higher = more signal.
Experiment [18] concerns the target NADPH oxidase 2 (Homo sapiens) (UniProt P04839). Briefly: NOX2-dependent H2O2 signal modulators, primary screen, NOX inhibitor project, cell-based, HEK293-NOX2, PMA-stimulated, Amplex Red fluorescence (AID 1159). Further: test concentration not given here. The settings on record: 45 min, higher = more signal, called active from +8 up or from −8 down.
The target of experiment [19] is NADPH oxidase 4 (Homo sapiens) (UniProt Q9NPH5). Description: NOX4-dependent H2O2 signal modulators, primary screen, NOX inhibitor project, cell-based, HEK293-NOX4, tetracycline-induced, Amplex Red fluorescence (AID 1160). The settings on record: 45 min, higher = more signal, called active from +8 up or from −8 down.
For experiment [20], the target named is NADPH oxidase 5 (Homo sapiens) (UniProt Q96PH1). Briefly: NOX5-dependent H2O2 signal modulators, primary screen, NOX inhibitor project, cell-based, HEK293-NOX5, Amplex Red fluorescence (AID 1161). To be noted: HEK293-NOX5, ionomycin, 45 min, higher = more signal.
NADPH oxidase 5 (Homo sapiens), sequence (Q96PH1 whole entry, looked up): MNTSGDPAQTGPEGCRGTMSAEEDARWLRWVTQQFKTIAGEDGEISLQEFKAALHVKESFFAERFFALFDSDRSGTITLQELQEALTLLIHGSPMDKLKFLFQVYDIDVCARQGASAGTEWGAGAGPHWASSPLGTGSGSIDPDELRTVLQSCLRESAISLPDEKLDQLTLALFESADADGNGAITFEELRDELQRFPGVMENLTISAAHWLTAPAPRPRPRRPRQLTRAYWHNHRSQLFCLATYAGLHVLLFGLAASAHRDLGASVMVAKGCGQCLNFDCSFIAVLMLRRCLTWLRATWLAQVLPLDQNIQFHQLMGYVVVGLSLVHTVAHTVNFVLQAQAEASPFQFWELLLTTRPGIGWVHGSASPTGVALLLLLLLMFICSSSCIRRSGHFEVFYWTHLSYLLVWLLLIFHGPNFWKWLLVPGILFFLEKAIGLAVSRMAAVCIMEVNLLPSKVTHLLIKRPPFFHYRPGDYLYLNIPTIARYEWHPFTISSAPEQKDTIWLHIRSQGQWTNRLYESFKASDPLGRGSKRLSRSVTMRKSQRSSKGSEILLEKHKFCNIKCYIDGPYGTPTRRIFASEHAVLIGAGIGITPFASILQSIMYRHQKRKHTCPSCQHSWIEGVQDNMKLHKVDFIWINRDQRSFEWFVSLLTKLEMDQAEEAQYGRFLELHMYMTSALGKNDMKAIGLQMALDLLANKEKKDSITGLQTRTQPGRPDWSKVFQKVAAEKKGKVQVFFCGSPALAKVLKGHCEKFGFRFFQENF

Streptavidin (Streptomyces avidinii), sequence (P22629 whole entry, looked up): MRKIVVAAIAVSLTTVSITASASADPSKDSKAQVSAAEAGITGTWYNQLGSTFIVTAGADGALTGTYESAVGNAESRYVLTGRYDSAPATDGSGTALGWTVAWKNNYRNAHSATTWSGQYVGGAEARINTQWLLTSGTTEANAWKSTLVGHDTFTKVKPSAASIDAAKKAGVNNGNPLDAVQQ
NADPH oxidase 2 (Homo sapiens), sequence (P04839 whole entry, looked up): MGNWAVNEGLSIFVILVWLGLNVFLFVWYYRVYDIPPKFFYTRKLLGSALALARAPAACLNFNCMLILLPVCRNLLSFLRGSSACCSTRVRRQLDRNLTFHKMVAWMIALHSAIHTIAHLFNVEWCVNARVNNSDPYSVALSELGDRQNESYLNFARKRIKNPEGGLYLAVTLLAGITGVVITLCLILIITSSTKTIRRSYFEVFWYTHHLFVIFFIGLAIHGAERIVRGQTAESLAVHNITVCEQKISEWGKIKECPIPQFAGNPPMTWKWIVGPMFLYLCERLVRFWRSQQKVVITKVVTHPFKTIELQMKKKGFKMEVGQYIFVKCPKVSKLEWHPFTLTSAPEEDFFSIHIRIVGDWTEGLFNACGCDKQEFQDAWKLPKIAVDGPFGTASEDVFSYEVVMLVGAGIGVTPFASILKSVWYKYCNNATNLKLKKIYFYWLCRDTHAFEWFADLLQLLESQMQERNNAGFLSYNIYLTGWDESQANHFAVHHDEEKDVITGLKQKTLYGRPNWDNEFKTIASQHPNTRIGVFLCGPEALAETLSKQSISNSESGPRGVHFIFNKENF
NADPH oxidase 4 (Homo sapiens), sequence (Q9NPH5 whole entry, looked up): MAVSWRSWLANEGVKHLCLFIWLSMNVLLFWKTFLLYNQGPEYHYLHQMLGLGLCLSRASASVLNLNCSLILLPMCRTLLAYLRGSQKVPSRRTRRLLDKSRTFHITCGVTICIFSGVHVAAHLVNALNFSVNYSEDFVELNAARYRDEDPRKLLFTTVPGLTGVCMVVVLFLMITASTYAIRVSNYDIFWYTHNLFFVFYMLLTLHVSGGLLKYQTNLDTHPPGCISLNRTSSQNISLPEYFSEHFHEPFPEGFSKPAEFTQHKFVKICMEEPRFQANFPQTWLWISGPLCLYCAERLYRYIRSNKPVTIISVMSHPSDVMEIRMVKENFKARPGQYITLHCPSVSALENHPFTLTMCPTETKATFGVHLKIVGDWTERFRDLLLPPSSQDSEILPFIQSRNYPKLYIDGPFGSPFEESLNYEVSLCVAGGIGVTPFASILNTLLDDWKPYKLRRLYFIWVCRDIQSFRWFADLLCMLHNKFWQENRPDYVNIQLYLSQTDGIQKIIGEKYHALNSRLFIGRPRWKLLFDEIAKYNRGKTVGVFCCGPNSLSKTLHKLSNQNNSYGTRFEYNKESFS
Torsin-1A (Homo sapiens), sequence (O14656 whole entry, looked up): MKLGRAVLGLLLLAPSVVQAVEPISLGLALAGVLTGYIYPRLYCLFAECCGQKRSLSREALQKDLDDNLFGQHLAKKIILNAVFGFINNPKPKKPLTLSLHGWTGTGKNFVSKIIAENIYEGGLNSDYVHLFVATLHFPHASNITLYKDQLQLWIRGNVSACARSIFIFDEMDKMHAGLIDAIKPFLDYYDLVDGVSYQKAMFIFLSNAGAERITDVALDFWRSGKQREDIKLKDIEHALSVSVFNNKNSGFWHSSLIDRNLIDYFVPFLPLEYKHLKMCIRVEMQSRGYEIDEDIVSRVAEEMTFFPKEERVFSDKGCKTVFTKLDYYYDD

`CCCCCCc1nc(-c2cc(C)c(OC)c(C)c2)c(C)c2c1[Si](C(C)C)(C(C)C)OC2`: the composite z-score in experiment [1] is 0; in [6], 0.273; in experiment [7] it was -0.128; in experiment [8], 0.0704; in experiment [9], -1.06; in experiment [10], 0.186. The compound further had a composite z-score in experiment [12] of 0.0056. The z-score is -3.03 (inactive) in [2]; -0.892 (inactive) in [3]; 0.148 (inactive) in experiment [4]; -0.101 (inactive) in [5]; 0.03 (inactive) in [11]; 1.53 (inactive) in [13]. In addition, the z-score in experiment [14] is -0.314 (inactive); in [15], 1.02 (inactive); in [16] it was -0.348 (inactive); in experiment [17], 1.94; in [18] it was -2.5 (inactive); in experiment [19] it was 0.626 (inactive). Moreover, the z-score in experiment [20] was -2.23.

For `NC(=O)NCC#Cc1ccc2c(c1)[C@]1(C(=O)N2)[C@H](C(=O)O)[C@H]2C(=O)O[C@H](c3ccccc3)[C@H](c3ccccc3)N2[C@@H]1c1ccc(OCCO)cc1`, the composite z-score in experiment [1] is 0.0755; in experiment [6] it was 1.15; in experiment [7], -0.102; in experiment [8], -0.0721; in experiment [9] it was 0.588; in experiment [10], 0.135. In [12], the composite z-score is -0.147. In addition, the z-score in experiment [2] is -0.175 (inactive); in [3], -0.015 (inactive); in experiment [4] it was -0.195 (inactive); in [5] it was -0.746 (inactive); in [11], 0.215 (inactive); in [13] it was 3.93 (inactive). Besides, the z-score is 0.523 (inactive) in experiment [14]; 0.643 (inactive) in experiment [15]; 0.247 (inactive) in experiment [16]; 0.235 in [17]; 2.78 (inactive) in experiment [18]; 1.14 (inactive) in [19]. In experiment [20], the z-score was -0.0124.

Consider `CN(C)C(=O)[C@@]1(Cc2ccccc2CN=[N+]=[N-])N=C(c2ccc(OCCCO)cc2)O[C@H]1c1ccccc1CN=[N+]=[N-]`, for which the composite z-score in experiment [1] is 0.507; in experiment [6] it was 1.1; in experiment [7], 0.575; in experiment [8], 0.0276; in experiment [9], 0.767; in experiment [10], -0.304. The compound further came in with a composite z-score in experiment [12] of 0.315. Further, the z-score was -3.14 (inactive) in experiment [2]; 0.427 (inactive) in experiment [3]; 2.69 (inactive) in [4]; 0.517 (inactive) in experiment [5]; -0.395 (inactive) in experiment [11]; 10.9 (active) in experiment [13]. For the same compound, the z-score in [14] was 1.46 (inactive); in [15], 0.589 (inactive); in [16], 0.515 (inactive); in [17], 0.0709; in [18] it was -0.379 (inactive); in [19], 1.43 (inactive). In experiment [20], this compound returned a z-score of 2.09.

Turning to `[N-]=[N+]=Nc1ccccc1[C@@H]1OC(c2ccc(OCCCO)cc2)=N[C@]1(Cc1ccccc1)C(=O)NCC(O)CO` (stereo not given in full), the composite z-score was 0.951 in experiment [1]; 1.34 in [6]; 0.572 in experiment [7]; 0.436 in experiment [8]; 1.47 in experiment [9]; -0.231 in experiment [10]. In addition, the composite z-score in experiment [12] stood at 0.665. The z-score was -3 (inactive) in experiment [2]; 0.255 (inactive) in experiment [3]; 0.834 (inactive) in experiment [4]; -1.8 (inactive) in [5]; 0.792 (inactive) in [11]; 31 (active) in experiment [13]. The z-score in experiment [14] was 28 (active); in experiment [15], 2.32 (inactive); in experiment [16], 6.87 (inactive); in experiment [17], -0.0152; in experiment [18], -1.36 (inactive); in [19] it was 1.07 (inactive). This compound showed a z-score in experiment [20] of -0.606.

On to `O=C1O[C@@H](c2ccccc2)[C@@H](c2ccccc2)N2[C@@H](c3ccc(OCCO)cc3)[C@]3(C(=O)Nc4ccccc43)[C@@H](C(=O)O)[C@H]12`, for which the composite z-score in experiment [1] was determined as 0.615; in experiment [6], 0.0928; in experiment [7], 0.697; in [8], 0.043; in experiment [9] it was 1.65; in [10], 0.301. In addition, the composite z-score in [12] came out at 1.46. The z-score in [2] was -4.21 (inactive); in experiment [3] it was -0.148 (inactive); in experiment [4] it was -0.258 (inactive); in experiment [5], 0.273 (inactive); in experiment [11], 0.635 (inactive); in experiment [13], 7.13 (inactive). Also, the z-score in experiment [14] is -1.02 (inactive); in experiment [15], -0.202 (inactive); in experiment [16], -1.62 (inactive); in experiment [17] it was 1.52; in experiment [18] it was 0.262 (inactive); in [19], -0.444 (inactive). In [20], the z-score was -0.985.

In the case of `COC(=O)[C@@]1(Cc2ccc(OC)cc2)[C@H]2c3cc(C(=O)N(C)C)n(Cc4ccc(Cl)c(C(F)(F)F)c4)c3C[C@H]2CN1C(=O)c1ccccc1`, the composite z-score in experiment [1] is 0.758; in experiment [6], 0.725; in experiment [7], 0.515; in [8], -0.213; in [9], 0.234; in experiment [10], -0.988. Moreover, the composite z-score in experiment [12] amounted to 0.357. The z-score is -2.81 (inactive) in experiment [2]; 0.275 (inactive) in experiment [3]; 2.87 (inactive) in experiment [4]; 2.18 (inactive) in experiment [5]; -1.4 (inactive) in [11]; 7.57 (inactive) in experiment [13]. The z-score in [14] is 1.42 (inactive); in [15], 1.01 (inactive); in experiment [16] it was 1.21 (inactive); in [17] it was -0.264; in experiment [18] it was 1.19 (inactive); in [19] it was -0.227 (inactive). In experiment [20], this compound gave a z-score of 1.57.

For `COc1ccc(-c2cc3c(c(CCc4ccccc4)n2)[Si](C(C)C)(C(C)C)OC3)cn1`, the composite z-score in experiment [1] was -0.131; in experiment [6] it was 0.294; in experiment [7], -0.0986; in experiment [8], 0.188; in experiment [9], -0.168; in [10], 0.434. Besides, the composite z-score in experiment [12] was -0.196. The z-score in experiment [2] was -0.817 (inactive); in experiment [3] it was -0.0937 (inactive); in [4], -0.127 (inactive); in [5] it was 0.307 (inactive); in [11], -0.0928 (inactive); in [13], 3.8 (inactive). For the same compound, the z-score in experiment [14] was 0.745 (inactive); in experiment [15], -0.119 (inactive); in experiment [16], 0.114 (inactive); in experiment [17] it was -0.108; in [18], -0.44 (inactive); in experiment [19], -0.0624 (inactive). Further, the z-score in experiment [20] was -1.49.

Take `CCCCCCc1nc(C2CC2)cc2c1[Si](C(C)C)(C(C)C)O[C@H]2c1ccccc1`: the composite z-score in [1] was -0.0368; in experiment [6], 0.147; in [7] it was 0.0319; in experiment [8], 0.338; in experiment [9] it was 0.378; in experiment [10], 1.59. Also, in experiment [12], the composite z-score was -0.23. Also, the z-score in experiment [2] is 0.086 (inactive); in experiment [3], -0.0699 (inactive); in [4], 0.134 (inactive); in experiment [5] it was 0.128 (inactive); in experiment [11], -1.27 (inactive); in experiment [13], 0.0479 (inactive). Further, the z-score in experiment [14] is -0.0357 (inactive); in experiment [15], 0.453 (inactive); in [16], -0.11 (inactive); in [17], -0.653; in experiment [18], -3.31 (inactive); in experiment [19], -0.00134 (inactive). The same compound had a z-score in experiment [20] of -1.77.

For the origin of these results see PubChem BioAssay.
